Twelve compounds from PubChem BioAssay (Tox21) can be followed below.

The nature of test [1]: qHTS assay to identify small molecule agonists of the RXR signaling pathway - cell viability counter screen (AID 1159529). Also: series mostly up to about 77 µM; nearly all actives have a fitted effect of over 50% in size. In a few lines: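 Cell viability is measured by CellTiter-Glo luminescence, 30 min at room temperature, in wells already read for beta-lactamase. Engineered HEK 293T cells (RXR-alpha-UAS-bla) are dosed 16 hr at 37 C. Tetraoctyl ammonium bromide serves as positive control.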
For orientation: qHTS replaces the single test concentration by a dilution series.

Test [2] can be described thus: qHTS assay to identify small molecule antagonists of the retinoid acid receptor (RAR) signaling pathway - cell viability counter screen (AID 1159551). Also: nearly all actives have a fitted effect of over 35% in size. The essentials: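 Luminescent ATP quantitation (CellTiter-Glo) gave cell viability in C3RL4 cells exposed to test chemicals for 6 h at 37 C alongside 1 uM final retinol.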
Test [3] can be described thus: qHTS assay to identify small molecule antagonists of the estrogen related receptor (ERR) signaling pathway from Tox21 library - cell viability counter screen (AID 1224834). Also: nearly all actives have a fitted effect of over 30% in size. Also: potency is read from the fitted curve at half-maximal effect. In a few lines: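 Fluorescence from CellTiter-Fluor gives the viability read-out, taken 30 min after reagent addition. Before that, ERR cells seeded 6 h earlier were incubated with compounds for 17.5 h at 37 C.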

Test [4] concerns the target Luciferin 4-monooxygenase (Photinus pyralis) (UniProt P08659). As to the kind of experiment: qHTS assay to identify small molecule inhibitors of firefly luciferase (AID 1224835). Also: nearly all actives have a fitted effect of over 25% in size. Also: potency is read from the fitted curve at half-maximal effect. In a few lines: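 Inhibition of purified Photinus luciferase is measured by luminescence. Substrate levels (D-luciferin, ATP) sit at their KM values. Each compound is tested in a concentration series.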

A short description of test [5]: qHTS assay to identify small molecule agonists of the constitutive androstane receptor (CAR) signaling pathway - cell viability counter screen (AID 1224836). Also: nearly all actives have a fitted effect of over 45% in size. Also: potency is read from the fitted curve at half-maximal effect. The essentials:
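Counter screen multiplexed with the CAR reporter readout: HepG2 cells co-transfected with hCAR and the CYP2B6-2.2kb construct receive a 15-concentration compound series and 0.75 uM PK11195 (final), then CellTiter-Fluor fluorescence is read after 23 h.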

The nature of test [6]: qHTS assay to identify small molecule antagonists of the constitutive androstane receptor (CAR) signaling pathway - cell viability counter screen (AID 1224837). Also: nearly all actives have a fitted effect of over 45% in size. Also: potency is read from the fitted curve at half-maximal effect. In a few lines: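 HepG2-CYP2B6-hCAR cells, 2500/well, 4 hr pre-incubation; compound titration, 15 conc.; CITCO 50 nM final; 23 hr, 37 C/5% CO2; CellTiter-Fluor, fluorescence intensity.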
Test [7] addresses Nuclear receptor subfamily 1 group I member 3 (Homo sapiens) (UniProt Q14994). As to the kind of experiment: qHTS assay to identify small molecule antagonists of the constitutive androstane receptor (CAR) signaling pathway (AID 1224838).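 Also: HepG2 cells stably expressing hCAR with CYP2B6 luciferase reporter stimulated by CITCO; nearly all actives have a fitted effect of over 40% in size.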 The essentials: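 HepG2-CYP2B6-hCAR cells; 4 h pre-incubation; cpd (15 conc) + CITCO 50 nM final; 24 h, 37 C/5% CO2; ONE-Glo, luminescence.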

For test [8] the target is unchanged. Description: qHTS assay to identify small molecule agonists of the constitutive androstane receptor (CAR) signaling pathway (AID 1224839). Also: nearly all actives have a fitted effect of over 15% in size. Also: potency is read from the fitted curve at half-maximal effect. In a few lines:
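A 15-concentration quantitative screen uses HepG2 cells co-transfected stably with human CAR and CYP2B6-2.2kb reporter. Treatment lasts 24 h with 0.75 uM PK11195 final present; ONE-Glo luminescence is the signal.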

Test [9] in a line: qHTS assay to identify small molecule agonists of the retinoic acid receptor (RAR) signaling pathway (AID 1159553). In a few lines:
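Luminescence from a RARE-driven luciferase reporter in C3RL4 cells served as the read-out, measured after 30 min with detection reagent at room temperature. Compounds in DMSO were applied for 6 hr at 37 C following overnight seeding.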

The nature of test [10]: qHTS assay to identify small molecule antagonists of the estrogen related receptor signaling pathway with the pleiotropic PPARgamma coactivator (PGC) from Tox21 10K library - cell viability counter screen (AID 1224840; active = well fitted cell-killing curve with a large enough effect in the repeat runs, not every such curve was filed as active; also: nearly all actives have a fitted effect of over 40% in size; also: potency is read from the fitted curve at half-maximal effect). The essentials:
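PGC/ERR cells, 2,000/well; 6 h pre-incubation 37 C/5% CO2; cpd in DMSO via pin tool; 17.5 h 37 C; CellTiter-Fluor, 30 min; fluorescence.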

Test [11] in a line: qHTS assay to identify small molecule antagonists of the estrogen related receptor signaling pathway with the pleiotropic PPARgamma coactivator (PGC) from Tox21 10K library (AID 1224841; call rule not given here; also: series mostly up to about 92 µM; actives are mostly falling curves and most rising ones were filed inactive; nearly all actives have a fitted effect of over 50% in size). The essentials: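 PGC/ERR cell line, 2,000 cells/well; 6 h pre-incubation 37 C/5% CO2; compounds (DMSO) pinned in; 18 h, 37 C; One-Glo, 30 min RT; luminescence.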
The nature of test [12]: qHTS assay to identify small molecule agonists of the estrogen related receptor signaling pathway with the pleiotropic PPARgamma coactivator (PGC) from Tox21 10K library (AID 1224842). Also: nearly all actives have a fitted effect of over 15% in size. The essentials:
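Luminescence from One-Glo (30 min, room temperature) measured after PGC/ERR cells had 18 h at 37 C with pinned compound (23 nL in DMSO). Cells had been seeded at 2,000 per well and pre-incubated 6 h.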

SMILES strings stand for the structures. Results filed as inconclusive are left out. The source made the active and inactive calls. Unless noted, calls follow the shape of the dose curve; as a rule, active = well fitted curve in the direction sought with a large enough effect in the repeat runs; inconclusive = weak or mixed curves; inactive = no such curve, though single readings can be large; an effect the other way counts as inactive or inconclusive.

Sequence of Luciferin 4-monooxygenase (Photinus pyralis) (P08659 whole entry, looked up): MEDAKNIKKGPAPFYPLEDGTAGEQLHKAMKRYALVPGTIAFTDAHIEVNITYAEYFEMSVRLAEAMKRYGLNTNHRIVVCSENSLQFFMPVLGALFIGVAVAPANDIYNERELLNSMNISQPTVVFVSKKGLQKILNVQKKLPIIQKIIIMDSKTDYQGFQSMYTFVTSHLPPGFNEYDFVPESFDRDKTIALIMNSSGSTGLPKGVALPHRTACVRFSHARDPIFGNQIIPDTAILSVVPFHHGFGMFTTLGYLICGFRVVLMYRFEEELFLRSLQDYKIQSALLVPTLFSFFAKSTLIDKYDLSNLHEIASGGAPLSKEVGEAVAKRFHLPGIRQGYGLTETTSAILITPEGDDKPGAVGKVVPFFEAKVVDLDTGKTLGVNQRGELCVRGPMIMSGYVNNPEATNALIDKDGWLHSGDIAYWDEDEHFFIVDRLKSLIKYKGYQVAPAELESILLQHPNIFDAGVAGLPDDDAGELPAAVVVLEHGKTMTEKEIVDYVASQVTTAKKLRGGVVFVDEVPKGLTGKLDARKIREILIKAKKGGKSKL
Sequence of Nuclear receptor subfamily 1 group I member 3 (Homo sapiens) (Q14994 whole entry, looked up): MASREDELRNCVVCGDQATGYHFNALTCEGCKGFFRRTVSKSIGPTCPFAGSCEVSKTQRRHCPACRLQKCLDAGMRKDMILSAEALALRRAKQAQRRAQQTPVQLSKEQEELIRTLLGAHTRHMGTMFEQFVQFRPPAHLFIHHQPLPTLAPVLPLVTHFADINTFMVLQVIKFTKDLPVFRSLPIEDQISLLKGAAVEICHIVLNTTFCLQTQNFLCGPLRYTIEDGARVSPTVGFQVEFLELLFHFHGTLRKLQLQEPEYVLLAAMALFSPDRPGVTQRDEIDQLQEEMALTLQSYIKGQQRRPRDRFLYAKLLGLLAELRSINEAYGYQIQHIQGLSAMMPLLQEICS

Turning to `Nc1ccc(F)cc1F`, the Potency result in test [1], in test [3], in test [4], in [5], in test [6] and in [7] was “inactive” each time. For the same compound, the Potency entry in [8] was “inactive”. Moreover, the outcome in test [2] was inactive.

Turning to `CC(C)(Cc1c[nH]c2ccccc12)NCC(O)COc1ccccc1C#N` (stereo not given), the Potency entry in test [1], in test [9], in [4], in test [5], in test [6] and in [10] was “inactive” in each case. In addition, in [2], the compound was classed as inactive.

Consider `CCOCCn1c(N2CCCN(C)CC2)nc2ccccc21`, for which the Potency entry in test [1], in test [9], in test [3], in [4], in [5] and in [6] was “inactive” each time. Also, the Potency entry in [10] is “inactive”. For the same compound, the compound was called inactive in test [2].

As for `CC1=C(C)C(=O)C(C(CCCCCC(=O)O)c2ccccc2)=C(C)C1=O` (stereo not given), the Potency entry in test [1], in test [9], in test [3], in test [4], in test [5] and in test [6] was “inactive” throughout. In test [10], the Potency result is “inactive”. For the same compound, the result in test [2] was inactive.

Regarding `O=C1c2ccccc2C(=O)C1c1ccc2cc(S(=O)(=O)O)cc(S(=O)(=O)O)c2n1`, the Potency entry in test [1], in test [7], in test [11] and in test [12] was “inactive” each time. For the same compound, the compound was classed as inactive in [2]. Further, the Potency in test [3] was 29.5 µM (active); in test [4] it was 30.6 µM (active); in [5] it was 66.1 µM (active); in test [6], 52.5 µM (active); in test [8], 41.7 µM (active); in test [10] it was 33.1 µM (active).

As to `Cc1ccc(NC=O)c(C)c1`, the Potency result in [1], in test [3], in test [4], in test [5], in test [6] and in test [10] was “inactive” each time. Moreover, in [2], the outcome was inactive.

Turning to `Cc1cc(SC2=C(O)C[C@@](CCc3ccc(N)cc3)(C(C)C)OC2=O)c(C(C)(C)C)cc1CO`, the Potency entry in test [1], in test [3], in [4], in test [5], in test [6] and in test [10] was “inactive” in each case. Also, the Potency entry in test [11] and in test [12] was “inactive” throughout. Moreover, the compound was called inactive in test [2].

Turning to `O=P(c1ccccc1)(c1ccccc1)c1ccccc1`, the Potency result in test [1], in test [3], in test [4], in [5], in [6] and in [7] was “inactive” each time. Besides, in [10], the Potency entry is “inactive”. Further, the result in test [2] was inactive.

As for `Cc1nc(C)c(C)nc1C`, the Potency result in [1], in [3], in [4], in [5], in test [6] and in [7] was “inactive” each time. Moreover, the Potency entry in test [8], in test [10] and in test [11] was “inactive” each time. In test [2], the call was inactive.

As for `CCCCCO`, the Potency result in test [1], in test [3], in [4], in [5], in test [6] and in [7] was “inactive” each time. Besides, the Potency result in test [8], in test [10], in test [11] and in test [12] was “inactive” each time. Also, the result in test [2] was inactive.

With `C[C@H](N)C(=O)N[C@@H](C)C(=O)NC1[C@H]2CN(c3nc4c(cc3F)c(=O)c(C(=O)O)cn4-c3ccc(F)cc3F)C[C@@H]12` (stereo not given in full), the Potency entry in test [1], in [3], in test [4], in test [5], in test [6] and in test [7] was “inactive” each time. Besides, the Potency entry in test [10] and in [11] was “inactive” each time. The outcome in [2] was inactive.

As to `C=CC(O)CCCCC` (stereo not given), the Potency entry in [1], in [3], in test [4], in test [5], in test [6] and in test [8] was “inactive” throughout. The Potency entry in test [10] and in test [12] was “inactive” in each case. Further, in test [2], the call was inactive.
